Results reported in PubChem BioAssay (NCI).
Compounds without any hit were thinned out: in the full panel of roughly 83,000, 20% have a hit.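 Compound tested at a single concentration for 48 hours in 96-well plates; a percent growth value below 10 was scored as active.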 Values without a mark were called inactive. Calls of active or inactive are those of the source.

Columns and labels:
Assay in all cases: NCI-60 one-dose screen, 48 h (100 = growth as untreated, 0 = no growth, -100 = all killed)
Details in all cases: 10 µM unless noted
SR leukemia = test system: SR leukemia
RPMI-8226 leukemia = test system: RPMI-8226 leukemia
OVCAR-8 ovarian = test system: OVCAR-8 ovarian
OVCAR-5 ovarian = test system: OVCAR-5 ovarian
OVCAR-4 ovarian = test system: OVCAR-4 ovarian
SK-OV-3 ovarian = test system: SK-OV-3 ovarian
IGROV1 ovarian = test system: IGROV1 ovarian
OVCAR-3 ovarian = test system: OVCAR-3 ovarian
HS 578T breast = test system: HS 578T breast
NCI/ADR-RES ovarian = test system: NCI/ADR-RES ovarian

| Structure (SMILES) | growth (SR leukemia) | growth (RPMI-8226 leukemia) | growth (OVCAR-8 ovarian) [%] | growth (OVCAR-5 ovarian) [%] | growth (OVCAR-4 ovarian) [%] | growth (SK-OV-3 ovarian) | growth (IGROV1 ovarian) [%] | growth (OVCAR-3 ovarian) | growth (HS 578T breast) | growth (NCI/ADR-RES ovarian) [%] |
| --- | --- | --- | --- | --- | --- | --- | --- | --- | --- | --- |
| CCOC(=O)Cc1cnn(C)c1NC(=O)c1ccc(Cl)cc1NC(C)=O | 104% | 102% | 99.8 | 99.3 | 110 | 102% | 105 | 108% | 97% | 106 |
| C=C1CC[C@@H]2[C@](C)(COC(C)=O)[C@H](OC(C)=O)CC[C@@]2(C)[C@@H]1CC(Nc1ccc(S(=O)(=O)Nc2nc(C)cc(C)n2)cc1)C1=CCOC1=O (stereo not given in full) | 22.2% | 2.24% (active) | 62 | 103 | 65 | 112% | 81.5 | 44.8% | 99.8% | 66.6 |
| COc1ccc(-c2cn3c(ccc4ccccc43)n2)cc1 | 102% | 92.1% | 98.8 | 112 | 101 | 92.8% | 78.3 | 89.7% | 96.2% | 96.3 |
| COc1cccc(-c2nc3sccn3c2-c2ccnc(NCCCNS(=O)(=O)c3ccccc3)c2)c1 | 53.7% | -17.4% (active) | 17.6 | 92 | 27.6 | 79.2% | 39.6 | 38.7% | 66.8% | 12.7 |
| CCCCNP1(NCCCC)=NP(NCCCC)(NCCCC)=NP(NCCCC)(NCCCC)=NP(NCCCC)(NCCCC)=N1 | -51.8% (active) | -41.7% (active) | 16.7 | 16.7 | 16.9 | 7.65% (active) | 30.7 | -48.7% (active) | -7.98% (active) | 97.2 |
| O=c1c2cccc3c(NC4CCCCC4)ccc(c32)c2nc3ccccc3n12 | 1.11% (active) | 75.6% | 97.9 | 103 | 80.1 | 98.3% | 41.2 | 86.8% | 96% | 95.5 |
| O=C1CC(c2nc3ccccc3s2)CN1C1CCCCC1 (stereo not given) | 97.1% | 98.4% | 95.4 | 99.8 | 94.1 | 91.6% | 95 | 101% | 98.9% | 89.4 |
| ClC1=C2NC=NC2n2c(nnc2-c2ccc(Cl)cc2)N1 (stereo not given) | 91.9% | 89.2% | 96.9 | 110 | 116 | 105% | 119 | 120% | 112% | 108 |
| Cc1cc(OCc2ccc(C(F)(F)F)cc2)c2c(c1)C(=O)C=C(NCCN1CCCC1)C2=O | -11.6% (active) | 29.9% | 72.3 | 87.9 | 68 | 103% | 74.8 | 83.9% | 85% | 81.1 |
